Several values for one entry are separate records, joined by “and”; a condition that tells them apart may be missing. Identical values can stand only once. Results filed as inconclusive are left out. A structure can be active in one record and inactive in another. Activity calls are given as the source filed them. How the source made its calls: active means hit-call score of the fitted dose curve at least 0.9, where 1 is the maximum; inconclusive means response in the unintended direction; inactive means score below 0.9.
Assays:
[1] = target: human Dopamine Transporter (DAT), SLC6A3 (gene 6531) (UniProt Q01959); assay: NVS_TR_hDAT: NovaScreen (NVS) Transporter Assay for human Dopamine Transporter (DAT) (AID 2283374);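 further: activity means loss of bound radioligand signal relative to DMSO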
Sequence of human Dopamine Transporter (DAT), SLC6A3 (gene 6531) (Q01959 whole entry, looked up): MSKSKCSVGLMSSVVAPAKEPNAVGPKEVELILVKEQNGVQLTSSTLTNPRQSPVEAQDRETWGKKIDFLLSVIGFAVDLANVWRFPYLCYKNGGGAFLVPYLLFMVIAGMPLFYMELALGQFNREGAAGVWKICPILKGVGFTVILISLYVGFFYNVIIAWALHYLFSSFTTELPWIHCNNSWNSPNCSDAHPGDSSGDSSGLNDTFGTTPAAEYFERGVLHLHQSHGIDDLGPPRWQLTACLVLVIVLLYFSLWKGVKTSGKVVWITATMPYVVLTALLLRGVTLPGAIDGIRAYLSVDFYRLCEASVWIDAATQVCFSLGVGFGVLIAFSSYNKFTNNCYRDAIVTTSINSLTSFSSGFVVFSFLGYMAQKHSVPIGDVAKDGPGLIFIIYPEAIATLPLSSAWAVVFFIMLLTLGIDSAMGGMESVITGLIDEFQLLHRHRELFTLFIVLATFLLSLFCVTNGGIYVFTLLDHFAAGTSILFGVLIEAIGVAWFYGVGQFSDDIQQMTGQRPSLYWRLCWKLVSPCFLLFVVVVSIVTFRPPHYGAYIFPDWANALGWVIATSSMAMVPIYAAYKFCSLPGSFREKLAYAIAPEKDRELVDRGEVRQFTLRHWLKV
How it was run: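 hDAT membranes + tritiated/iodinated radioligand, competitive displacement; 1 h; filter scintillation readout. Single conc 25 uM (duplicate), then conc-response for actives. DMSO = negative control.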

[2] = target: Peroxisome proliferator-activated receptor gamma (Homo sapiens) (UniProt P37231); assay: NVS_NR_hPPARg: NovaScreen (NVS) Nuclear Receptor Binding Assay for human Peroxisome Proliferator-activated Receptor gamma (PPARg) (AID 2283370)
Sequence of Peroxisome proliferator-activated receptor gamma (Homo sapiens) (P37231 whole entry, looked up): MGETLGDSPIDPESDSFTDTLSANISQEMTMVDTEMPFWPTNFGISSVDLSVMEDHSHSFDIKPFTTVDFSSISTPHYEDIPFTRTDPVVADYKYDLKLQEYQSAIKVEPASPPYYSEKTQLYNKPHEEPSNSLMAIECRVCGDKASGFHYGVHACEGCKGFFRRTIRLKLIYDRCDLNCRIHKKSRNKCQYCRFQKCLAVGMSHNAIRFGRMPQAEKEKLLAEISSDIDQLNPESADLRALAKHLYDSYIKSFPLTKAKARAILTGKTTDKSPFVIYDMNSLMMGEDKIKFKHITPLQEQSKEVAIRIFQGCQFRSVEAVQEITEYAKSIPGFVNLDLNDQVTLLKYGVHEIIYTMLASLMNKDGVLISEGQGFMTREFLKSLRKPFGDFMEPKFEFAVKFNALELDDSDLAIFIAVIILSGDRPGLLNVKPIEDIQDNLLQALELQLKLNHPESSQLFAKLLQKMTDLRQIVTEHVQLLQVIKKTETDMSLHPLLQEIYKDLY
How it was run: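 Extracted receptor protein, cell-free; compound incubated 2 h then fluorescence polarization read. Baseline: DMSO. Actives from 25 uM duplicate screen re-run across concentrations.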

[3] = target: human Norepinephrine Transporter (NET), SLC6A2 (gene 6530) (UniProt P23975); assay: NVS_TR_hNET: NovaScreen (NVS) Transporter Assay for human Norepinephrine Transporter (NET) (AID 2283377);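 further: cell-free membrane protein extracted from CHO cells expressing human NET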;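 on AC50: displacement of radioligand from human NET seen as loss of scintillation signal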
Sequence of human Norepinephrine Transporter (NET), SLC6A2 (gene 6530) (P23975 whole entry, looked up): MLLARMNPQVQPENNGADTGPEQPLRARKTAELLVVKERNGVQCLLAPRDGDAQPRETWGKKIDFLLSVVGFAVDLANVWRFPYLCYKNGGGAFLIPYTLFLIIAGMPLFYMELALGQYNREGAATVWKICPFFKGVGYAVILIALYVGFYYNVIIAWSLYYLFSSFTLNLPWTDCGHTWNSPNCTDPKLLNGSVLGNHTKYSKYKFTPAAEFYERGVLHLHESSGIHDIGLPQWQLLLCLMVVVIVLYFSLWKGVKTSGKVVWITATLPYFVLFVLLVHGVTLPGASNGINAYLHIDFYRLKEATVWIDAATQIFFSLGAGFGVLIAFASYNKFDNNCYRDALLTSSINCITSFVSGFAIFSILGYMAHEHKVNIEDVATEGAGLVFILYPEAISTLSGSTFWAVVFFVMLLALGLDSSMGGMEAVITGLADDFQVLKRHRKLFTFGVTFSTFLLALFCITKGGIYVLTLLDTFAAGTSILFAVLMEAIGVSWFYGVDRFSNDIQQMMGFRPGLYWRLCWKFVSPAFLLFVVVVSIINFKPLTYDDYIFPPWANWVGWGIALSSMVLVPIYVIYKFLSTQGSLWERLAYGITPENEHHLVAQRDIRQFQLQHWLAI
How it was run: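 CHO cell extracts expressing the transporter; tritiated or iodinated tracer displaced competitively; filtration plus scintillation readout at 1 h. Single-point duplicates at 25 uM, concentration series for follow-up; activity = signal drop relative to DMSO.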

[4] = target: rat Serotonin Transporter (SERT), Slc6a4 (gene 25553) (UniProt P31652); assay: NVS_TR_rSERT: NovaScreen (NVS) Transporter Assay for rat Serotonin Transporter (SERT) (AID 2283375)
How it was run: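 Using rat forebrain membrane SERT, test chemicals compete with a radioligand for 1 hour, and bound counts are taken by filter-based scintillation. Screening starts at 25 uM in duplicate, followed by concentration series for actives.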

[5] = target: Norway rat Vesicular Monoamine Transporter (VMAT2), neurotransmitter transporter, Slc18a2 (gene 25549) (UniProt Q01827); assay: NVS_TR_rVMAT2: NovaScreen (NVS) Transporter Assay for Norway rat Vesicular Monoamine Transporter (VMAT2), neurotransmitter transporter (AID 2283376);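 further: actives lower the bound radioligand signal below the DMSO level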
Sequence of Norway rat Vesicular Monoamine Transporter (VMAT2), neurotransmitter transporter, Slc18a2 (gene 25549) (Q01827 whole entry, looked up): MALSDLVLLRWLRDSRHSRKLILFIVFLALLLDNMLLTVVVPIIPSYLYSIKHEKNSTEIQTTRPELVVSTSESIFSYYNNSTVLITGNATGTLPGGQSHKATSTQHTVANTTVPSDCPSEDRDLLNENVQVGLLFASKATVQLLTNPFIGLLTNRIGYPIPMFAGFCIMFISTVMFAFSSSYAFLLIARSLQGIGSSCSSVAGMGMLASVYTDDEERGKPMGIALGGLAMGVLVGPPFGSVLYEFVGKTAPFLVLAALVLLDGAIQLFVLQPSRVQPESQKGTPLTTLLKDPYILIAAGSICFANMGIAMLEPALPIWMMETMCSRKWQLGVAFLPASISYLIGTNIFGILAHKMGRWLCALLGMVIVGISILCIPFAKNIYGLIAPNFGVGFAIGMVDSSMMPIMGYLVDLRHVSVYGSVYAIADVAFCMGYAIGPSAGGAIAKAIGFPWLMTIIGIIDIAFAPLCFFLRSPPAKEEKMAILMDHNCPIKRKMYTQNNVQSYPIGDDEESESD
How it was run: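 Filter-based scintillation counting of radioligand bound to rat forebrain-derived VMAT2 protein, cell-free, 1 h post-dose. Signal loss relative to DMSO control scored; single-concentration duplicate screen (25 uM) followed by concentration-response testing of actives.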

[6] = target: human Serotonin Transporter (SERT), SLC6A4 (gene 6532) (UniProt P31645); assay: NVS_TR_hSERT: NovaScreen (NVS) Transporter Assay for human Serotonin Transporter (SERT) (AID 2283372)
Sequence of human Serotonin Transporter (SERT), SLC6A4 (gene 6532) (P31645 whole entry, looked up): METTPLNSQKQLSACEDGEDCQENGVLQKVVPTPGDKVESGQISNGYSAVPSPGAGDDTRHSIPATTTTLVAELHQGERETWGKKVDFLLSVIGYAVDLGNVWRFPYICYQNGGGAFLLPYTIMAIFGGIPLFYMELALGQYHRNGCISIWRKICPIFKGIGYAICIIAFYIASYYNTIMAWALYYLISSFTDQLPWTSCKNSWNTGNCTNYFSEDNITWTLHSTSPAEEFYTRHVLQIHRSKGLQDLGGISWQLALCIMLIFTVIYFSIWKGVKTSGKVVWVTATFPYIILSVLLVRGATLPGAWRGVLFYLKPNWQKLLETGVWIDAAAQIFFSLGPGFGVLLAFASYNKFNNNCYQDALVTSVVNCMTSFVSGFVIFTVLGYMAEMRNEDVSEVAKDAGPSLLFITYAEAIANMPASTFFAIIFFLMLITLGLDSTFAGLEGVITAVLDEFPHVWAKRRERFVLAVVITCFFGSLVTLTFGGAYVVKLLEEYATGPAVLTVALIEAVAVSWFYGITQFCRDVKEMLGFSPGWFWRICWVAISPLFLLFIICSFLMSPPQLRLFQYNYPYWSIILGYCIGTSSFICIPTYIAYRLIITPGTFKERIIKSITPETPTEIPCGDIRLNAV
How it was run: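 Human platelet membrane preparation; displacement of radioligand from serotonin transporter measured after 1 h by filtration and scintillation counting. Single 25 uM duplicate screen, then concentration series for actives, with DMSO as negative baseline.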

[7] = target: mouse Estrogen Receptor alpha (Era), Esr1 (gene 13982) (UniProt P19785); assay: NVS_NR_mERa: NovaScreen (NVS) Nuclear Receptor Binding Assay for mouse Estrogen Receptor alpha (Era) (AID 2283378);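 further: hit means loss of bound radioligand signal relative to DMSO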
Sequence of mouse Estrogen Receptor alpha (Era), Esr1 (gene 13982) (P19785 whole entry, looked up): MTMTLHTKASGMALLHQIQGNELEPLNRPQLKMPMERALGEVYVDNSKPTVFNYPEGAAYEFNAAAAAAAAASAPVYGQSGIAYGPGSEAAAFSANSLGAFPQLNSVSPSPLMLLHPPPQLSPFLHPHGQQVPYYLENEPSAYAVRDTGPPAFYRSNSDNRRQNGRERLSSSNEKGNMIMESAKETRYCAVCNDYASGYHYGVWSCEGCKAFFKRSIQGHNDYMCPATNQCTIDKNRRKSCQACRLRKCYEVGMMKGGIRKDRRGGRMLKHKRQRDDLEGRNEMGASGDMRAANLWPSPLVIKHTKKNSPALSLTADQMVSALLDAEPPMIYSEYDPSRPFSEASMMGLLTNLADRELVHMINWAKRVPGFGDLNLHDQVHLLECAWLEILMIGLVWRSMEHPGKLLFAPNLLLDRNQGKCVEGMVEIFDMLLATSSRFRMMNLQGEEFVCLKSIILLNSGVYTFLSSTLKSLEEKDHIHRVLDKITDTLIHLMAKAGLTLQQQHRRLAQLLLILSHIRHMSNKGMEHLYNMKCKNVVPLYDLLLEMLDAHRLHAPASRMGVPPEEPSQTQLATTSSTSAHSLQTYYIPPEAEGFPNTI
How it was run: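 Measurements come from scintillation counting after filtration, taken 18 hours after chemicals were added to a cell-free mouse Era preparation with radioligand. Screening was duplicate at 25 uM, with concurrent positive and negative controls and confirmatory concentration series for actives.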

[8] = target: Estrogen receptor beta (Homo sapiens) (UniProt Q92731); assay: OT_ER_ERbERb_1440: Odyssey Thera (OT) 24-hour HEK293T Protein-Complementation Assay for Estrogen Receptor-beta/-beta Homodimer (AID 2283380);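 further: scored as signal increase over DMSO baseline for both agonists and antagonists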
Sequence of Estrogen receptor beta (Homo sapiens) (Q92731 whole entry, looked up, the tested form may be a part): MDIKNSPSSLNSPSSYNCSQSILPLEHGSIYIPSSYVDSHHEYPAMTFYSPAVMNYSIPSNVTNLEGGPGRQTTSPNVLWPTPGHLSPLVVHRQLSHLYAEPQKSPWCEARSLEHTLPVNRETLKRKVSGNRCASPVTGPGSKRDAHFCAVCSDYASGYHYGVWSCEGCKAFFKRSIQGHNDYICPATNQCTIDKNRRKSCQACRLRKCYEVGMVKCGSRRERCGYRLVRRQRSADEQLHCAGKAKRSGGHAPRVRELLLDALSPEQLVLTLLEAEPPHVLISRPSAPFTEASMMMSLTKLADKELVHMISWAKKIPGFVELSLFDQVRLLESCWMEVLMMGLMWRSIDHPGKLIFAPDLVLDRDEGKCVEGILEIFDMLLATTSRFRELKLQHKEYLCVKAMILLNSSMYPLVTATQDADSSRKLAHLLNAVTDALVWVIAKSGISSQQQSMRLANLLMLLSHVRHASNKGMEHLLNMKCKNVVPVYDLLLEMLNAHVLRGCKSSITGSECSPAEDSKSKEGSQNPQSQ
How it was run: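 HEK293T cells stably expressing ER beta LBD (aa 310-547) homodimer fragment-complementation reporter, dosed 24 h. Cells formaldehyde-fixed, Draq5-stained; gain in nuclear (agonist) or nuclear plus cytoplasmic (antagonist) fluorescence versus DMSO read by laser scanning cytometry.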

[9] = target: Agonist Androgen Response Element (ARE), AR (gene 367) (UniProt P10275); assay: OT_AR_ARELUC_AG_1440: Odyssey Thera (OT) 24-hour CHO-K1 Luciferase Assay for Agonist Androgen Response Element (ARE) (AID 2283379)
Sequence of Agonist Androgen Response Element (ARE), AR (gene 367) (P10275 whole entry, looked up): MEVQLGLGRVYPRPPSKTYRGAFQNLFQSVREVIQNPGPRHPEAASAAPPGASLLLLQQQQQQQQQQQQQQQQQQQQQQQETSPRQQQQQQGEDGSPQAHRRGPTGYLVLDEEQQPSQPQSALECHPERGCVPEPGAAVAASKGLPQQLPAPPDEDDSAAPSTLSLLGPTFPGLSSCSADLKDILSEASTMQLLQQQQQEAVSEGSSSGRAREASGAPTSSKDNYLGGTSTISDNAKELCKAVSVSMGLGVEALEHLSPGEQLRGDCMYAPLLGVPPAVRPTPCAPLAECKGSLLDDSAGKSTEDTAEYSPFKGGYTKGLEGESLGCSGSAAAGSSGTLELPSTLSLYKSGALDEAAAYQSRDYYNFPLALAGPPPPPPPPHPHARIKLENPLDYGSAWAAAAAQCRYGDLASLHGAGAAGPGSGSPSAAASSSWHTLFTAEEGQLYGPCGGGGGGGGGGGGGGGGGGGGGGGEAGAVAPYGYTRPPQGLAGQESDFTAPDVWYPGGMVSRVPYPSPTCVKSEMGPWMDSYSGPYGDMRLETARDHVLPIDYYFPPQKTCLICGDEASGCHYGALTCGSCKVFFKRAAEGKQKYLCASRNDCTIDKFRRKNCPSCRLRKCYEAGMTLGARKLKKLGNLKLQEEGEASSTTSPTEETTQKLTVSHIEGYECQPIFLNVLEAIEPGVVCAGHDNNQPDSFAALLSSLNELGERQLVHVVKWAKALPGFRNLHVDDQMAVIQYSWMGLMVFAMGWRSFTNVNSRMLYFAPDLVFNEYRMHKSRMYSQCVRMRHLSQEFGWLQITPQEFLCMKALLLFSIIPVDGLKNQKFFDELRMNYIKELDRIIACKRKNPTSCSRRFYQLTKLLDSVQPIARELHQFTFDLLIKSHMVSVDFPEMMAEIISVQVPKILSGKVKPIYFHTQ
How it was run: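 Gain-of-signal reporter endpoint: cells (CHO-K1, hamster) are treated 24 h, luciferin/ATP reagent added, and luminescence compared with DMSO baseline.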

[10] = test system: rat Norepinephrine Transporter (NET), gene 83511; assay: NVS_TR_rNET: NovaScreen (NVS) Transporter Assay for rat Norepinephrine Transporter (NET) (AID 2283373)
How it was run: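 Competitive radioligand displacement at the rat NET using forebrain membrane preparations, 1 h incubation, filter-based scintillation readout. Primary testing in duplicate at a single 25 uM concentration; confirmed actives retested across concentrations.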

## Clc1ccc(Oc2ccccc2)cc1
[1]
  outcome: inactive

## CC(C)(C)c1ccccc1OP(=O)(Oc1ccccc1)Oc1ccccc1
[1]
  AC50: 9.69 µM (active)

## O=[N+]([O-])c1ccc(Cl)c(Cl)c1
[2]
  AC50: 9.12 µM (active)
[1]
  outcome: inactive
[3]
  outcome: inactive

## Oc1ccc(I)cc1
[4]
  AC50: 2.5 µM (active)
[5]
  outcome: inactive
[3]
  AC50: 19.8 µM (active)

## CCCN(CCC)c1c([N+](=O)[O-])cc(C(C)C)cc1[N+](=O)[O-]
[6]
  outcome: inactive
[7]
  outcome: inactive
[8]
  AC50: 7.26 µM (active)

## CCCCCCCc1ccc(O)cc1
[2]
  outcome: inactive
[1]
  AC50: 6.26 µM (active)
[7]
  AC50: 4.96 µM (active) and 14.5 µM (active)
  outcome: inactive
[9]
  outcome: inactive
[8]
  AC50: 12.7 µM (active) and 12.5 µM (active) and 12.6 µM (active)
  outcome: inactive

## CCOP(=S)(OCC)SCSCC
[2]
  outcome: inactive
[8]
  outcome: inactive

## Nc1ccc2ccccc2c1
[2]
  outcome: inactive
[10]
  AC50: 14.9 µM (active)
[1]
  AC50: 12.9 µM (active)
[3]
  AC50: 5.64 µM (active)
[8]
  outcome: inactive

## CC(C)(C)OOC(C)(C)C
[2]
  outcome: inactive
[8]
  outcome: inactive

## CCCCN(CC)C(=O)SCCC
[2]
  outcome: inactive
[7]
  outcome: inactive
[9]
  outcome: inactive
[8]
  outcome: inactive

## Nc1ccc([N+](=O)[O-])cc1Cl
[4]
  AC50: 0.0449 µM (active)

## CCC(C)(C)c1ccc(O)cc1
[10]
  outcome: inactive
[1]
  AC50: 10 µM (active)
[3]
  AC50: 16.1 µM (active)
[7]
  AC50: 25 µM (active)
[8]
  AC50: 4.88 µM (active)

## O=S(=O)(c1ccc(O)cc1)c1ccc(O)cc1
[2]
  outcome: inactive
[7]
  outcome: inactive
[8]
  AC50: 39.5 µM (active)

## CCNc1nc(Cl)nc(NC(C)(C)C)n1
[2]
  AC50: 0.0134 µM (active)
[7]
  outcome: inactive
[9]
  outcome: inactive
[8]
  outcome: inactive

## O=C(O)C(Cl)Cl
[5]
  outcome: inactive

## ClC(Cl)c1ccccc1
[2]
  outcome: inactive

## Cc1cc(C)c(C(=O)P(=O)(c2ccccc2)c2ccccc2)c(C)c1
[1]
  AC50: 13.6 µM (active)
[3]
  outcome: inactive

## CCOC(=O)c1ccccc1N
[2]
  outcome: inactive
[8]
  outcome: inactive

## CCCCN(CCCC)SN(C)C(=O)Oc1cccc2c1OC(C)(C)C2
[2]
  outcome: inactive
[7]
  outcome: inactive
[8]
  outcome: inactive

## N#C/C=C/c1ccccc1
[5]
  outcome: inactive

## CC1(C)CN=C(NN=C(/C=C/c2ccc(C(F)(F)F)cc2)/C=C/c2ccc(C(F)(F)F)cc2)NC1
[2]
  outcome: inactive
[5]
  AC50: 0.109 µM (active)
[3]
  AC50: 1.6 µM (active)
[9]
  outcome: inactive
[8]
  outcome: inactive

## ClC1=C(Cl)C2(Cl)C3C(Cl)C(Cl)CC3C1(Cl)C2(Cl)Cl (centres undefined)
[2]
  outcome: inactive
[6]
  outcome: inactive
[7]
  outcome: inactive
[9]
  outcome: inactive
[8]
  outcome: inactive

## CSC(C)(C)C=NO
[2]
  outcome: inactive
[1]
  outcome: inactive

## O=P(Oc1ccccc1)(Oc1ccccc1)Oc1ccccc1
[2]
  AC50: 0.00229 µM (active)
[1]
  AC50: 11.3 µM (active)

## c1ccc2c(c1)Nc1ccccc1S2
[2]
  outcome: inactive
[3]
  AC50: 6.58 µM (active)
[8]
  outcome: inactive

## CC(=O)c1ccc(-c2ccccc2)cc1
[1]
  AC50: 10.9 µM (active)

## c1ccc(OP(Oc2ccccc2)Oc2ccccc2)cc1
[2]
  outcome: inactive
[1]
  outcome: inactive
[7]
  outcome: inactive
[8]
  outcome: inactive

## OCC1CO1 (centres undefined)
[5]
  outcome: inactive

## Cc1ccc(N)cc1N
[6]
  outcome: inactive
[8]
  outcome: inactive

## O=NN1CCCC1
[2]
  outcome: inactive
[8]
  AC50: 50 µM (active)

## CC(C)Nc1ccc(Nc2ccccc2)cc1
[1]
  AC50: 1.69 µM (active)
[3]
  AC50: 2.93 µM (active)

## CCOS(=O)(=O)OCC
[2]
  outcome: inactive
[8]
  outcome: inactive

## O=c1ssc(Cl)c1Cl
[2]
  outcome: inactive
[1]
  AC50: 14.5 µM (active)
[3]
  AC50: 18.3 µM (active)

## CC(C)(C)c1ccc(O)cc1
[10]
  outcome: inactive
